# The source made the active and inactive calls. The calls were made as follows: active = hit-call score of the fitted dose curve at least 0.9, where 1 is the maximum; inactive = score below 0.9.
# Assay: CCTE_Padilla_ZF_Score.General: CCTE's 144 Hour Post-fertilization zebrafish Assay Score for General Malformation, Padilla Lab (AID 2284411)
# Procedure: CCTE_Padilla_ZF_Phenotype_Score is a whole embryo, multiplexed assay using zebrafish ova exposed for 144 hours post fertilization on a 96-well plate.CCTE_Padilla_ZF_Score.General is one of one assay component(s) measured or calculated from the CCTE_Padilla_ZF_Phenotype_Score assay. It is designed to make measurements of zebrafish development as detected with brightfield microscopy of developing zebrafish embryos.Data from the assay component CCTE_Padilla_ZF_Score.General was analyzed into 1 assay endpoints. This assay endpoint, CCTE_Padilla_ZF_Score.General, was analyzed in the positive analysis fitting direction relative to DMSO as the negative control and baseline of activity. Using a type of viability reporter, gain-of-signal activity can be used to understand changes in developmentals as they relate to the whole embryo. To generalize the intended target to other relatable targets, this assay endpoint is annotated to the zebrafish development intended target family, where the subfamily is embryonic morphogenesis.
# Zebrafish husbandry: Wild type adult zebrafish (Danio rerio; undefined outbred stock obtained from Aquatic Research Organisms, Hampton, NH, 03842) were housed in an AAALAC-approved animal facility at 28C with a 14:10 h light: dark cycle (lights on at 08:30 h). Adult fish (2-3 females per male; density = 15-20 adults per tank) were kept in one of several 9-liter (L) flow-through colony tanks (Aquaneering Inc., San Diego, CA). All adults in a colony tank were placed in a 2 L (static) breeding tank (Aquatic Habitats, Apopka, FL) one hour prior to light onset. Typically, adults from two to three colony tanks were mated on the same day. Two hours after light onset the adults were returned to the colony tank. All embryos were gathered from each breeder tank, pooled, and placed in a 28C water bath for 2 h, followed by two washes with 0.06% bleach (v/v) in 10% Hanks' Balanced Salt Solution (13.7 mM NaCl 0.54 mM KCl, 25 uM Na2HPO4, 130 uM CaCl2 100 um MgSO4 and 420 um NaHCO3,), hereafter referred to as Hanks' solution, for 5 min in order to remove any residual bacteria or fungi. Immediately following washing, the embryos were examined, and healthy embryos were separated from dead or unfertilized eggs and moved into fresh Hanks'. Chemical exposures: Zebrafish embryos were exposed in 96-well plates. Between 6- and 8-hours post fertilization (hpf), healthy embryos (with chorions) were transferred, one embryo per well, into 96 well (0.5 mL) microtiter plates (Cell Culture-Treated, Flat-Bottom Microplate 96 well [Corning Costar, Kennebunk, ME; Cat 09-761-145]) filled with 200 uL of Hanks' solution. A random number generator was used to assign the order in which the rows of embryos were plated in 96 well plates each week. After plating, the embryos were dosed with 0.8 uL of the chemical dosing solution then immediately sealed with AlumaSeal II (Excel Scientific Inc, Victorville, CA) to prevent volatilization of the chemicals, and then placed in a leakproof secondary container. These containers were placed in an incubator maintained on a 14:10 h light: dark cycle at 26C for rearing. On 5 dpf, live larvae were gently moved out of the plate with test chemicals and into a new 96 well mesh plate (Millipore Corp., Bedford, MA) with just the Hanks' solution. Once within the mesh well plate, the animals were rinsed with 400 uL of fresh Hanks' three times, and then the plates were covered with a non-adhesive material (Microseal A, BioRad, Hercules, CA), plate lid added, and then plate sides wrapped in Parafilm (PM992, Bermis Company, Neenah, WI), and returned to the incubator. […]
SMILES,outcome,AC50
O=C1C(Cl)=C(Cl)C(=O)C(Cl)=C1Cl,inactive,–
O=C1C=CC(=O)C=C1,inactive,–
O=[N+]([O-])C=Cc1ccccc1,–,2.31 µM (active)
CCCOC(=O)c1ccccc1C(=O)OCCC,inactive,–
O=c1c2ccccc2c(=O)c2c1cc(Cl)c1[nH]c3c([nH]c12)c(Cl)cc1c(=O)c2ccccc2c(=O)c13,inactive,–
CC(C)COP(=O)(OCC(C)C)OCC(C)C,inactive,–
c1ccc(Nc2ccc3ccccc3c2)cc1,inactive,–
C=CC(=O)OCC(CC)CCCC (configuration not stated),inactive,–
Cc1ccc(OP(=O)(Oc2ccc(C)cc2)Oc2ccc(C)cc2)cc1 (tested in a mixture with another compound),–,2.6 µM (active)
O=S(=O)(c1ccccc1)c1ccccc1,inactive,–
C=COCCCl,inactive,–
CC(C)CCCCCCCOC(=O)c1ccccc1C(=O)OCCCCCCCC(C)C,inactive,–

# — PubChem BioAssay (EPA / NIEHS)
